# Results reported in PMC11006913.
# Changes are numbered by the printed parent chain.
# Legend:
# Experiment in all cases: PBM; 200 nM protein, PBS
# Conditions in all cases: dsDNA, one strand shown
# [1] = molecular target: HESX1 (Homo sapiens, UniProt Q9UBX0 95-180, R165K)
# [2] = molecular target: HESX1 (Homo sapiens, UniProt Q9UBX0 95-180)
# [3] = molecular target: HESX1 (Homo sapiens, UniProt Q9UBX0 95-180, P111T)
# [4] = molecular target: PRRX1 (Homo sapiens, UniProt P54821 80-166)
# [5] = molecular target: HOXB4 (Homo sapiens, UniProt P17483 148-234)
# HOXB4 (Homo sapiens, UniProt P17483 148-234), sequence (P17483 148-234): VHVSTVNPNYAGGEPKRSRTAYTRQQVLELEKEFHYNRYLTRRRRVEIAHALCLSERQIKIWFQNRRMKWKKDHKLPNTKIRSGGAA
# [6] = molecular target: CRX (Homo sapiens, UniProt O43186 26-111)
# CRX (Homo sapiens, UniProt O43186 26-111), sequence (O43186 26-111): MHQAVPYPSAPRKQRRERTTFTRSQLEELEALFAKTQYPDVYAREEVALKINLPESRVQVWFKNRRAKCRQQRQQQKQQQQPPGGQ
# [7] = molecular target: HOXC9 (Homo sapiens, UniProt P31274 178-260, K195R)
# HOXC9 (Homo sapiens, UniProt P31274 178-260, K195R), sequence (P31274 178-260 K195R): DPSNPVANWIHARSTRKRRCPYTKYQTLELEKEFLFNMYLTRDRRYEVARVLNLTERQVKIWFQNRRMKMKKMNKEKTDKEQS
# [8] = molecular target: T1, PAX4 (Homo sapiens, UniProt O43316 9-242, R200K)
# T1 sequence: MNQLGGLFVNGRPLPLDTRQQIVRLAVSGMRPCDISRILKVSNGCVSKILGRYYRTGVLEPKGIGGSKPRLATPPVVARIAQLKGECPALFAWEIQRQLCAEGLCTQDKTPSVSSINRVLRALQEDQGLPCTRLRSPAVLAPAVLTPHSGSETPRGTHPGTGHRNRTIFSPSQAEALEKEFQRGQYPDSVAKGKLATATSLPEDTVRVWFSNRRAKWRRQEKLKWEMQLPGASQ
# [9] = molecular target: T2, PAX4 (Homo sapiens, UniProt O43316 9-242)
# T2 sequence: T1 sequence with K192R
# [10] = molecular target: HOXB4 (Homo sapiens, UniProt P17483 148-234, V174I)
# HOXB4 (Homo sapiens, UniProt P17483 148-234, V174I), sequence (P17483 148-234 V174I): as the sequence (P17483 148-234) above, with V27I counted along it
# [11] = molecular target: CRX (Homo sapiens, UniProt O43186 26-111, E42D)
# CRX (Homo sapiens, UniProt O43186 26-111, E42D), sequence (O43186 26-111 E42D): as the sequence (O43186 26-111) above, with E17D counted along it
# [12] = molecular target: HOXC9 (Homo sapiens, UniProt P31274 178-260)
# HOXC9 (Homo sapiens, UniProt P31274 178-260), sequence (P31274 178-260): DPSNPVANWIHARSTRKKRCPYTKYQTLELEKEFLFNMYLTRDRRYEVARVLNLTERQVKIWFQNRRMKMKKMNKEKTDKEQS
# [13] = molecular target: ALX3 (Homo sapiens, UniProt O95076 139-225, N203Q)
# ALX3 (Homo sapiens, UniProt O95076 139-225, N203Q), sequence (O95076 139-225 N203Q): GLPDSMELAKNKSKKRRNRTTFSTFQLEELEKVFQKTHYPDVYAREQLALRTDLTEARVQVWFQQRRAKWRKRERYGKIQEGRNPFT
# [14] = molecular target: T3, PAX4 (Homo sapiens, UniProt O43316 9-242, R200Q)
# T3 sequence: T1 sequence with K192Q
# [15] = molecular target: HOXC9 (Homo sapiens, UniProt P31274 178-260, R193K)
# HOXC9 (Homo sapiens, UniProt P31274 178-260, R193K), sequence (P31274 178-260 R193K): as the sequence (P31274 178-260) above, with R16K counted along it
# [16] = molecular target: T4, PAX4 (Homo sapiens, UniProt O43316 9-242, F177V)
# T4 sequence: T1 sequence with F169V, K192R
# [17] = molecular target: ALX3 (Homo sapiens, UniProt O95076 139-225)
# ALX3 (Homo sapiens, UniProt O95076 139-225), sequence (O95076 139-225): as the sequence (O95076 139-225 N203Q) above, with Q65N counted along it
# [18] = molecular target: T5, PAX4 (Homo sapiens, UniProt O43316 9-242, F177Y)
# T5 sequence: T1 sequence with F169Y, K192R
# [19] = molecular target: VAX1 (Homo sapiens, UniProt Q5SQQ9 86-172)
# VAX1 (Homo sapiens, UniProt Q5SQQ9 86-172), sequence (Q5SQQ9 86-172): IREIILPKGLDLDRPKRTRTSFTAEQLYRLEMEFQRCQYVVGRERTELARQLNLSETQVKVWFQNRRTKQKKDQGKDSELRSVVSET
# [20] = molecular target: ALX3 (Homo sapiens, UniProt O95076 139-225, L168Q)
# ALX3 (Homo sapiens, UniProt O95076 139-225, L168Q), sequence (O95076 139-225 L168Q): as the sequence (O95076 139-225 N203Q) above, with L30Q, Q65N counted along it
# [21] = molecular target: HOXC9 (Homo sapiens, UniProt P31274 178-260, R222W)
# HOXC9 (Homo sapiens, UniProt P31274 178-260, R222W), sequence (P31274 178-260 R222W): as the sequence (P31274 178-260) above, with R45W counted along it
# [22] = molecular target: ALX3 (Homo sapiens, UniProt O95076 139-225, L168V)
# ALX3 (Homo sapiens, UniProt O95076 139-225, L168V), sequence (O95076 139-225 L168V): as the sequence (O95076 139-225 N203Q) above, with L30V, Q65N counted along it
# [23] = molecular target: VAX1 (Homo sapiens, UniProt Q5SQQ9 86-172, T142I)
# VAX1 (Homo sapiens, UniProt Q5SQQ9 86-172, T142I), sequence (Q5SQQ9 86-172 T142I): as the sequence (Q5SQQ9 86-172) above, with T57I counted along it
# [24] = molecular target: T6, PAX4 (Homo sapiens, UniProt O43316 9-242, R227W)
# T6 sequence: T1 sequence with K192R, R219W
# [25] = molecular target: CRX (Homo sapiens, UniProt O43186 26-111, R41L)
# CRX (Homo sapiens, UniProt O43186 26-111, R41L), sequence (O43186 26-111 R41L): as the sequence (O43186 26-111) above, with R16L counted along it
# [26] = molecular target: ALX3 (Homo sapiens, UniProt O95076 139-225, N203S)
# ALX3 (Homo sapiens, UniProt O95076 139-225, N203S), sequence (O95076 139-225 N203S): as the sequence (O95076 139-225 N203Q) above, with Q65S counted along it
# [27] = molecular target: VAX1 (Homo sapiens, UniProt Q5SQQ9 86-172, K157R)
# VAX1 (Homo sapiens, UniProt Q5SQQ9 86-172, K157R), sequence (Q5SQQ9 86-172 K157R): as the sequence (Q5SQQ9 86-172) above, with K72R counted along it
# [28] = molecular target: HOXA4 (Homo sapiens, UniProt Q00056 201-287, W262R)
# HOXA4 (Homo sapiens, UniProt Q00056 201-287, W262R), sequence (Q00056 201-287 W262R): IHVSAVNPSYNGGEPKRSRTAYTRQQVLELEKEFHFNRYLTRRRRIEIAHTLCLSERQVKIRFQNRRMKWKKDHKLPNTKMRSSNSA
# [29] = molecular target: ALX4 (Homo sapiens, UniProt Q9H161 200-286)
# ALX4 (Homo sapiens, UniProt Q9H161 200-286), sequence (Q9H161 200-286): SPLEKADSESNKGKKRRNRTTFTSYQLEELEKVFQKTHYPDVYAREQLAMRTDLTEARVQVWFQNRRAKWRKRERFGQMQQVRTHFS
# [30] = molecular target: ALX4 (Homo sapiens, UniProt Q9H161 200-286, Q225E)
# ALX4 (Homo sapiens, UniProt Q9H161 200-286, Q225E), sequence (Q9H161 200-286 Q225E): as the sequence (Q9H161 200-286) above, with Q26E counted along it
# [31] = molecular target: HOXA4 (Homo sapiens, UniProt Q00056 201-287, R217L)
# HOXA4 (Homo sapiens, UniProt Q00056 201-287, R217L), sequence (Q00056 201-287 R217L): as the sequence (Q00056 201-287 W262R) above, with R17L, R62W counted along it
# [32] = molecular target: HOXA4 (Homo sapiens, UniProt Q00056 201-287)
# HOXA4 (Homo sapiens, UniProt Q00056 201-287), sequence (Q00056 201-287): as the sequence (Q00056 201-287 W262R) above, with R62W counted along it
# [33] = molecular target: HOXA4 (Homo sapiens, UniProt Q00056 201-287, W262F)
# HOXA4 (Homo sapiens, UniProt Q00056 201-287, W262F), sequence (Q00056 201-287 W262F): as the sequence (Q00056 201-287 W262R) above, with R62F counted along it
# HESX1 (Homo sapiens, UniProt Q9UBX0 95-180, P111T), sequence (Q9UBX0 95-180 P111T): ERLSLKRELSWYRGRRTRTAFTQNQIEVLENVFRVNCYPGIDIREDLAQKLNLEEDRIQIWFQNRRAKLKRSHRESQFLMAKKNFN
# HESX1 (Homo sapiens, UniProt Q9UBX0 95-180), sequence (Q9UBX0 95-180): as the sequence (Q9UBX0 95-180 P111T) above, with T17P counted along it
# HESX1 (Homo sapiens, UniProt Q9UBX0 95-180, R165K), sequence (Q9UBX0 95-180 R165K): as the sequence (Q9UBX0 95-180 P111T) above, with T17P, R71K counted along it
# PRRX1, sequence (P54821 80-166): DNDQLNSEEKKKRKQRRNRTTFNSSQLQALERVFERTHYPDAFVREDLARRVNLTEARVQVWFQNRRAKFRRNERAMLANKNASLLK
sequence,measurement,setting,value
AACAATAC,binding signal,[1],"7.27 upbm affinity estimate (log intensity, higher = more binding, comparable within an allelic series)"
same,binding signal,[2],"7.3 upbm affinity estimate (log intensity, higher = more binding, comparable within an allelic series)"
same,binding signal,[3],"7.19 upbm affinity estimate (log intensity, higher = more binding, comparable within an allelic series)"
same,binding signal,[4],"10.9 upbm affinity estimate (log intensity, higher = more binding, comparable within an allelic series)"
CGAGGGTC,binding signal,[5],"7.67 upbm affinity estimate (log intensity, higher = more binding, comparable within an allelic series)"
same,binding signal,[6],"8.26 upbm affinity estimate (log intensity, higher = more binding, comparable within an allelic series)"
same,binding signal,[7],"9.55 upbm affinity estimate (log intensity, higher = more binding, comparable within an allelic series)"
same,binding signal,[8],"8.99 upbm affinity estimate (log intensity, higher = more binding, comparable within an allelic series)"
same,binding signal,[9],"9.09 upbm affinity estimate (log intensity, higher = more binding, comparable within an allelic series)"
same,binding signal,[10],"7.5 upbm affinity estimate (log intensity, higher = more binding, comparable within an allelic series)"
same,binding signal,[11],"8.34 upbm affinity estimate (log intensity, higher = more binding, comparable within an allelic series)"
same,binding signal,[12],"9.61 upbm affinity estimate (log intensity, higher = more binding, comparable within an allelic series)"
same,binding signal,[13],"7.7 upbm affinity estimate (log intensity, higher = more binding, comparable within an allelic series)"
same,binding signal,[14],"9.19 upbm affinity estimate (log intensity, higher = more binding, comparable within an allelic series)"
same,binding signal,[15],"9.61 upbm affinity estimate (log intensity, higher = more binding, comparable within an allelic series)"
same,binding signal,[16],"9.25 upbm affinity estimate (log intensity, higher = more binding, comparable within an allelic series)"
same,binding signal,[17],"7.59 upbm affinity estimate (log intensity, higher = more binding, comparable within an allelic series)"
same,binding signal,[18],"9.23 upbm affinity estimate (log intensity, higher = more binding, comparable within an allelic series)"
same,binding signal,[19],"6.87 upbm affinity estimate (log intensity, higher = more binding, comparable within an allelic series)"
same,binding signal,[20],"7.67 upbm affinity estimate (log intensity, higher = more binding, comparable within an allelic series)"
same,binding signal,[21],"9.69 upbm affinity estimate (log intensity, higher = more binding, comparable within an allelic series)"
same,binding signal,[22],"7.68 upbm affinity estimate (log intensity, higher = more binding, comparable within an allelic series)"
same,binding signal,[23],"7 upbm affinity estimate (log intensity, higher = more binding, comparable within an allelic series)"
same,binding signal,[24],"9.33 upbm affinity estimate (log intensity, higher = more binding, comparable within an allelic series)"
same,binding signal,[25],"8.26 upbm affinity estimate (log intensity, higher = more binding, comparable within an allelic series)"
same,binding signal,[26],"7.71 upbm affinity estimate (log intensity, higher = more binding, comparable within an allelic series)"
same,binding signal,[27],"7.08 upbm affinity estimate (log intensity, higher = more binding, comparable within an allelic series)"
CAGGACCC,binding signal,[5],"7.14 upbm affinity estimate (log intensity, higher = more binding, comparable within an allelic series)"
same,binding signal,[6],"8.22 upbm affinity estimate (log intensity, higher = more binding, comparable within an allelic series)"
same,binding signal,[28],"9.96 upbm affinity estimate (log intensity, higher = more binding, comparable within an allelic series)"
same,binding signal,[29],"7.85 upbm affinity estimate (log intensity, higher = more binding, comparable within an allelic series)"
same,binding signal,[30],"8.07 upbm affinity estimate (log intensity, higher = more binding, comparable within an allelic series)"
same,binding signal,[31],"9.81 upbm affinity estimate (log intensity, higher = more binding, comparable within an allelic series)"
same,binding signal,[10],"7.15 upbm affinity estimate (log intensity, higher = more binding, comparable within an allelic series)"
same,binding signal,[11],"8.19 upbm affinity estimate (log intensity, higher = more binding, comparable within an allelic series)"
same,binding signal,[32],"9.67 upbm affinity estimate (log intensity, higher = more binding, comparable within an allelic series)"
same,binding signal,[25],"8.24 upbm affinity estimate (log intensity, higher = more binding, comparable within an allelic series)"
same,binding signal,[33],"9.89 upbm affinity estimate (log intensity, higher = more binding, comparable within an allelic series)"
